For 94 compounds, inhibition results are on record in PubChem BioAssay AID1259374 (The Scripps Research Institute Molecular Screening Center, 2018).

The inhibition is the drop in the measured response relative to a control, in per cent.

Structures are written as SMILES. Among all 650,000 compounds or so, about 5,900 (0.91%) were called active. The list comes from a sample in which actives are over-represented; it also holds similar structures and randomly drawn compounds. Values without a mark were called inactive. Rule as the data show it: active = inhibition above about 50%; inactive = the rest.

Chain of Microphthalmia-associated transcription factor (Homo sapiens) (O75030 whole entry, looked up): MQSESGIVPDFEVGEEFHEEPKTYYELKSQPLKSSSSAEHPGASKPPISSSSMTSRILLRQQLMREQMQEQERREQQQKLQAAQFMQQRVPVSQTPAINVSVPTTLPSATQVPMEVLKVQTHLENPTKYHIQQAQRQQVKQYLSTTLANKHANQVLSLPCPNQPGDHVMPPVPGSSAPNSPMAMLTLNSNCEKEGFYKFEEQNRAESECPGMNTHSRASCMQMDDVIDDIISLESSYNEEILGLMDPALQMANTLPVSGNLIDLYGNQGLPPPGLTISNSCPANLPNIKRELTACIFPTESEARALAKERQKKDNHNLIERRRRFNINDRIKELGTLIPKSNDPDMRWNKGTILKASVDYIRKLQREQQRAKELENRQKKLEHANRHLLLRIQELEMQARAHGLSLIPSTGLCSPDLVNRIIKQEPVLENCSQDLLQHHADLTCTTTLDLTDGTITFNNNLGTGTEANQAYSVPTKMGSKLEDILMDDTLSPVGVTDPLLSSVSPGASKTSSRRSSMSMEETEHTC

The assay has as its target Microphthalmia-associated transcription factor (Homo sapiens) (UniProt O75030). Nature of the assay: MITF inhibitors, primary screen, biochemical, AlphaScreen, human (AID 1259374).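 Also: 0% = vehicle wells with protein.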 The conditions noted are these: AlphaScreen MITF homodimerization, bead proximity signal; at 2.6 µM; active compounds read high. (Bead proximity is the source of the signal in Alpha formats.)
`Cc1nc2c(c(=O)[nH]1)C(c1ccc(Cl)c(Cl)c1)C(C#N)=C(N)O2` (centres undefined): the inhibition is 3.39%.
Next, `COc1ccc(C(=O)Nc2nc(C)c(C)s2)c(OC)c1`: 20.7%.
Next, `Cc1ccc(C2=NN3C(=N)/C(=C/c4ccco4)C(=O)N=C3S2)cc1`: -3.9%; `Cc1ccc(C2SCC(=O)N2c2ccc(C)cc2)cc1` (centres undefined): 7.57%; `O=C(NNC(=O)c1ccccn1)NC12CC3CC(CC(C3)C1)C2`: 5.98%.
Next, `Oc1c(C(Nc2ccccn2)c2cccnc2)ccc2cccnc12` (centres undefined): 58.1% (active); `COC(=O)c1ccc(C2Nc3c(C(=O)OC)cccc3C3C=CCC32)cc1` (centres undefined): 4.19%; `CCN(CC)CC(=O)Nc1nn(-c2ccccc2)nc1C(N)=O`: -0.44%.
Take `CCN(CC)C(=O)C1CCCN(Cc2ccccc2OC)C1` (centres undefined): the inhibition is 16.3%.
As for `Cc1cccc(NC(=O)C(c2ccccc2)N2CCOCC2)c1` (centres undefined), the inhibition was 2.38%.
In the case of `O=C(O)CCC(C(=O)O)N1C(=O)/C(=C\c2ccco2)SC1=S` (centres undefined), the inhibition is 62.6% (active).
Next, `Cc1ccc(Cl)c2sc(=NC(=O)CN3C(=O)c4ccccc4C3=O)n(C)c12`: 14.4%; `Cc1ccc(NC(=O)CC[C@H]2CN(Cc3ccncc3)CC[C@H]2N2CCOCC2)cc1`: -7.04%.
On to `COc1ccc(CN[C@H]2C[C@H]3C(=O)N[C@@H](C(C)C)C(=O)N3C2)cc1`, for which the inhibition was 16%.
The value for `Cc1ccc(-c2nn3c(C)nnc3s2)cc1NC(=O)COc1ccc(Cl)cc1C` was -9.16%.
The value for `COc1cc(OC)c(OC)cc1CN1CCN(Cc2ccc3c(c2)OCO3)CC1` was 49.8%.
Next, `CN1CCN(CCOCCOc2ccc3c(c2)CCC3)CC1`: 11.3%; `COc1cc(N2CCOCC2)ccc1Nc1cc(Nc2ccccc2-n2cccn2)c(C(F)(F)F)cn1`: 57.2% (active); `CSc1ccc(CN2CCN(C(=O)c3cccc(F)c3)CC2)cc1`: 34.1%.
Regarding `c1ccc2cc(OCCOCCN3CCOCC3)ccc2c1`, the inhibition was 12.8%.
Next, `Cc1cc(SCC(=O)N2CCOCC2)nc2ccccc12`: 14.6%; `COC(=O)C1(C)NC(c2ccc(C)cc2)C2C(=O)N(c3ccc(C)cc3)C(=O)C21` (centres undefined): 10.8%; `O=C(Nc1sc2c(c1C(=O)Nc1ccccc1)CCCCC2)c1ccncc1`: 17.1%.
Turning to `Clc1ccc(OCCOCCn2ccnc2)c(Br)c1`, the inhibition is 46.3%.
`CCCNCc1nc(-c2ccc(OC)c(OC)c2)no1`: the inhibition is 11.7%.
Next, `N#Cc1ccc(-c2cccnc2)nc1SCC(=O)c1ccc(Cl)cc1`: -7.18%.
Next, `CCN(CCCNC(=O)Cn1c(=O)[nH]c2ccccc2c1=O)c1cccc(C)c1`: -6.52%; `CCCS(=O)(=O)N1CCN(Cc2ccc(OC)c(OCc3ccccc3)c2)CC1`: 52.7% (active); `O=C1CCCN1CCn1cnc2c(Nc3ccc(N4CCOCC4)cc3)nc(NCc3ccc4c(c3)OCO4)nc21`: 15.2%.
`COc1ccc(OC)c(CN2CCc3nnc(C4CCCO4)n3CC2)c1` (centres undefined): the inhibition is 0.68%.
`O=C(CCc1nnc(-c2ccccc2)o1)NC1(c2ccccc2)CC1`: the inhibition is -2.49%.
With `O=C(CN1CCSCC1)N/N=C/c1ccc(F)cc1`, the inhibition was 47%.
The value for `Cc1ccc2[nH]c3nc(N/N=C/c4ccc(N(C)C)cc4)nnc3c2c1` was 15.6%; that for `COc1ccc(N2CCN(Cc3ccc(Br)s3)CC2)cc1` was 71.6% (active).
Take `O=C(CC1(c2ccccc2F)CC(=O)N(C2CCCCC2)C1=O)N1CCOCC1` (centres undefined): the inhibition is -8.12%.
The value for `CCN(CC)S(=O)(=O)c1ccc(C(=O)NCCO)cc1` was -0.2%; that for `CCCCCNC(=O)COc1ccccc1C#N` was -3.44%; that for `O=S(=O)(c1ccc(Br)c2ccccc12)N1CCN(Cc2ccccc2)CC1` was 7.47%.
Next, `O=c1c2ccccc2ncn1CCCCOc1ccccc1F`: 52.4% (active); `Cc1ccc(N2C(=O)c3ccc(C(=O)NN4C(=O)c5ccccc5C4=O)cc3C2=O)cc1C`: 9.89%; `COc1ccc(CN2CCC(C(N)=O)CC2)cc1OC`: 1.23%.
The value for `Nc1cccc(-c2ccc(C(=O)Nc3ccc(N4CCOCC4)cc3)s2)c1` was 13.4%; that for `NC(=O)COC(=O)/C=C/c1ccc(I)o1` was 52.1% (active); that for `COc1ccc(NC(=O)c2cc(S(=O)(=O)NCCc3ccccc3)ccc2F)cc1` was 9.24%.
For the compound `Cc1cccc(OCc2nc(C#N)c(NCCCN(C)C)o2)c1`, the inhibition was -13.4%.
Next, `CCCC(C(=O)O)N1C(=O)/C(=C/C=C/c2ccco2)SC1=S` (centres undefined): 63.6% (active); `O=C(Cc1ccc(F)cc1)Nc1cnn(-c2cccc(C(=O)Nc3ccc(N4CCOCC4)cc3)c2)c1`: -19.1%.
Next, `NC(=O)c1c(NC(=O)CCC(=O)OCC(=O)Nc2ccccc2Cl)sc2c1CCC2`: -2.18%.
The value for `CCOc1cccc2c1N[C@@H](c1ccc(C(=O)O)cc1)[C@H]1CC=C[C@@H]21` was 65.3% (active); that for `COc1ccc2c(c1)CC(C(=O)Nc1ccc(-c3cn[nH]c3)cc1OC(C)CN(C)C)CO2` (centres undefined) was 13.3%.
Regarding `C/C(N)=C(/C#N)C(=O)CSc1cccc[n+]1[O-]`, the inhibition was -1.32%.
For `C=CCc1cc(C)ccc1OCCCn1ccnc1`, the inhibition was 64.5% (active).
Next, `CCOc1ccc(OCCCCNCCO)cc1`: 63.6% (active); `COc1ccc(C2C(C(C)=O)=C(C)N=c3s/c(=C\c4cc(C)n(-c5ccc(Cl)cc5)c4C)c(=O)n32)c(OC)c1` (centres undefined): 0.25%; `COc1cc(CN2CCCC(CO)C2)c([N+](=O)[O-])cc1OC` (centres undefined): 12.4%.
As for `CCCCOC(=O)c1ccc(NC(=O)C2C3C=CC(O3)C2C(=O)O)cc1` (centres undefined), the inhibition was -9.29%.
For the compound `COC(=O)C1(C)NC(c2ccc(C)cc2)C2C(=O)N(c3ccc(F)cc3)C(=O)C21` (centres undefined), the inhibition is 77.9% (active).
Next, `COCc1nc2ccccc2n1CCc1noc(-c2cccs2)n1`: 8.99%; `COc1ccc(C2=N/C(=C\c3ccco3)C(=O)O2)cc1OC`: 14.6%; `COc1ccc(C(=O)Oc2ccc3c(C(F)(F)F)cc(=O)oc3c2C)cc1OC`: 6.47%.
As for `COCCCNC(=O)Nc1ccc([N+](=O)[O-])cc1`, the inhibition was 6.26%.
As to `CC(=O)Oc1cccc(N2C(=O)c3cccnc3C2=O)c1`, the inhibition was 38.1%.
Next, `O=S(=O)(c1ccc(Br)cc1Cl)N1CCN(CCc2ccncc2)CC1`: 75.3% (active).
Next, `COc1ccc2[nH]c3c(c2c1)CCOC31CCN(C(=O)N[C@@H](C)c2ccccc2)CC1`: -20.6%; `CCCCC(=O)NC(c1ccco1)c1ccc2cccnc2c1O` (centres undefined): 33%.
As to `CCOC(=O)N/N=C/c1ccc(OS(=O)(=O)c2ccc(C)cc2)c(OC)c1`, the inhibition is 2.78%.
The value for `O=C(CN1CCN(CC(=O)c2ccco2)CC1)Nc1ccc(Cl)c(Cl)c1` was 65.2% (active); that for `O=C(CSc1cccc[n+]1[O-])Nc1nc2ccccc2s1` was 14.6%.
For the compound `COc1ccc(S(=O)(=O)/N=C2/C=C(Nc3ccc(O)cc3)C(=O)c3ccccc32)cc1`, the inhibition was 20%.
Next, `COc1cccc(CN2CCN(Cc3ccc(SC)cc3)CC2)c1OC`: 41%; `O=C1NC(=S)N(c2ccccc2)C(=O)/C1=C/c1ccc(I)o1`: 59.5% (active).
Next, `c1ccc(-c2nnc3sc(-c4ccc5c(c4)OCCO5)nn23)cc1`: -0.82%; `CCOC(=O)N1CCC(N(CCN(C)C)C(=S)Nc2cccc(F)c2)CC1`: -2.5%; `Cn1c(C(=O)O)c(CC(=O)NCc2ccc(F)cc2)c2ccccc21`: 63.1% (active).
The value for `CN(C)CCN1C(=O)C(=O)/C(=C(\O)c2ccc(S(=O)(=O)N(C)C)cc2)C1c1ccc(C(C)(C)C)cc1` (centres undefined) was 13.9%; that for `C=CCNC(=O)C(=O)Nc1cc(C)ccc1OC` was 12.4%; that for `CCCCCc1ccc(-c2ccc(C(=O)Oc3ccc(-c4ccccc4)cc3)cc2)nc1` was 3.19%.
As for `Cc1cc(Cl)c(OCCN2CCOCC2)c(Br)c1`, the inhibition was 33.1%.
Next, `O=C1Nc2cc(C(=O)O)ccc2S/C1=C/c1ccccc1Cl`: 2.94%; `COc1cccc(Nc2nnc(Cc3ccc(Cl)cc3)c(=O)[nH]2)c1`: 10.6%; `O=C(CCC(=O)OCc1ccc(Cl)cc1)Nc1ccc([N+](=O)[O-])cc1`: 59.3% (active).
The value for `O=C(Nc1cccc(N2CCC(N(CC3CCC3)CC3CCCO3)CC2)c1)c1cccnc1` (centres undefined) was 21.5%; that for `COc1cc(CN2CCC(O)CC2)cc(OC)c1OC` was 20.4%; that for `COc1ccccc1CN1CCN(c2ccccn2)CC1` was 45.1%.
Next, `COc1cccc(OC)c1C(=O)NNC(=O)c1cccc(C)c1O`: -15.2%.
On to `NS(=O)(=O)c1cccc(NC(=O)COc2ncnc3sc(-c4ccccc4)cc23)c1`, for which the inhibition was 51.8% (active).
On to `O=C(Nc1nc(-c2ccc(Br)cc2)cs1)N1CCOCC1`, for which the inhibition is 6.09%.
Next, `COc1ccc(CN2CCN(Cc3cc(OC)c(OC)c(OC)c3)CC2)cc1`: 70.5% (active); `COCCCNC(=O)Nc1ccc(Cl)c(Cl)c1`: 9.41%; `c1ccc(CCNc2nccc(Nc3ccncn3)n2)cc1`: -8.19%.
The value for `CCN(CC(=O)NCc1ccc(Cl)cc1)Cn1nnc2ccccc21` was 85.1% (active).
The value for `CCCCc1ccc(Nc2nc3ccccc3nc2NS(=O)(=O)c2ccc(Cl)cc2)cc1` was 1.24%.
As to `COc1ccc(CN2CCCC(C(=O)N3CCCCC3)C2)cc1` (centres undefined), the inhibition is 57.8% (active).
The value for `COc1ccc(C(=O)N/N=C/c2c(O)ccc3ccccc23)cc1` was 16.9%.
